Data: the supplement of paper PMC5641865, “A screen for kinase inhibitors identifies antimicrobial imidazopyridine aminofurazans as specific inhibitors of the Listeria monocytogenes PASTA kinase PrkA” (The Journal of Biological Chemistry, 2017)
± gives the standard deviation of the averaged measurements.

tested on: Listeria monocytogenes 10403S; assay: growth inhibition relative to ceftriaxone-alone control; higher = stronger potentiation of ceftriaxone growth inhibition; conditions: 10 µM; ceftriaxone 1 ug/ml; 12 h
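Note: End-point A600 read in BHI broth at 37 °C with 2% DMSO, inhibition computed as (1 − OD with compound plus ceftriaxone ÷ OD with ceftriaxone only) × 100.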

Structure (SMILES)	growth inhibition [%]
c1ccc(-c2nc3n(c2-c2ccc4c(c2)OCO4)CCC3)nc1	-10.3 ± 17
CS(=O)(=O)Nc1ccc(N/C=C2\C(=O)Nc3ccccc32)cc1	-14.6 ± 19
COCCOc1ccc2c(c1)ncn2-c1ccc2cccc(N3CCC(N)CC3)c2n1	7.08 ± 14
Nc1ncnc2c1c(-c1cccc(OCc3ccccc3)c1)cn2C1CC(CN2CCCC2)C1 (stereo not drawn)	61.4 ± 52
COc1ccc(-c2nn3ncccc3c2-c2ccnc(Nc3cccc(C(F)(F)F)c3)n2)cc1	2.98 ± 4.9
CC1=C(C(=O)Nc2ccc3[nH]ncc3c2)C(c2ccc(Cl)c(Cl)c2)CC(=O)N1 (stereo not drawn)	-13 ± 9.9
Fc1ccc(-c2nc3n(c2-c2ccncc2)CCS3)cc1	-8.85 ± 15
Cc1cc(O)cc(C)c1/C=C/c1cncc(C(=O)OC(C)(C)C)c1	-0.285 ± 0.11
NCC(=O)Nc1ccc(-n2nc(C(F)(F)F)cc2-c2ccc3c(ccc4ccccc43)c2)cc1	85.45 ± 0.52
COc1cc2c(Nc3ccc(NC(=O)c4ccccc4)cc3)ncnc2cc1OCCCN1CCOCC1	24.9 ± 20
COc1cc2nccc(Oc3ccc(NC(=O)Nc4cc(C)on4)c(Cl)c3)c2cc1OC [Tivozanib (AV-951)]	23.7 ± 1.2
CCn1c(-c2nonc2N)nc2cnc(Oc3cccc(NC(=O)c4ccc(N(C)C)cc4)c3)cc21	-5.93 ± 1.5
CCc1nccc2c1nc(-c1nonc1N)n2CC	-8.48 ± 4.8
COc1cc2/c(=N/c3ccc(Br)cc3F)nc[nH]c2cc1OCC1CCN(C)CC1 [Vandetanib (Zactima)]	24.2 ± 29
CCc1cc2c(cc1N1CCC(N3CCOCC3)CC1)C(C)(C)c1[nH]c3cc(C#N)ccc3c1C2=O	-2.85 ± 9.2
COc1ccc(-c2ccc3ncc4c(c3c2)n(-c2ccc(N3CCNCC3)c(C(F)(F)F)c2)c(=O)n4C)cn1	28.5 ± 9.7
O=C1Nc2ccc(C(=O)c3ccco3)cc2C1=Cc1cc(Cl)c(O)c(Cl)c1	13.9 ± 4.5
Cc1cc(O)cc(C)c1/C=C/c1cncc(-c2nn[nH]n2)c1	-2.34 ± 0.16
O=C(O[C@H]1CN[C@H](C#Cc2cc3ncnc(Nc4ccc5c(cnn5Cc5ccccc5)c4)c3s2)C1)N1CCOCC1	-5.28 ± 15

Structure (SMILES)	growth inhibition [%]
CNC(=O)c1ccc(-c2cnc3ncc(Cc4ccc5ncccc5c4)n3n2)cc1F	16.9 ± 8.9
CN1CCN(C(=O)c2ccc(NC(=O)Nc3ccc(N(C)c4ccnc(Nc5ccc(CS(C)(=O)=O)cc5)n4)cc3)cc2)CC1	-5.87 ± 3.3
CCn1c(-c2nonc2N)nc2c(C#CC(C)(C)O)nc(OC[C@@H](N)c3ccccc3)cc21	71.3 ± 3.1
COc1cc(Nc2ncc3c(C)nc(-c4cccc(C(F)(F)F)c4)n3n2)cc(OC)c1OC	-2.03 ± 8.5
COC(=O)Nc1nc2ccc(Sc3ccc(NC(=O)Nc4cc(C(F)(F)F)ccc4F)cc3)cc2[nH]1	-12.7 ± 13
CC(C)(C)c1nc(-c2cccc(NS(=O)(=O)c3c(F)cccc3F)c2F)c(-c2ccnc(N)n2)s1	56.2 ± 26
CC1=C(C(=O)Nc2ccc3[nH]ncc3c2)C(c2ccc3ccccc3c2)CC(=O)N1 (stereo not drawn)	11.5 ± 2.3
CN1CCC(n2cnc(-c3ccc(F)cc3)c2-c2ccnc(NCCO)n2)CC1	-2.88 ± 2.5
Cc1ccc(F)c(NC(=O)Nc2ccc(-c3cccc4[nH]nc(N)c34)cc2)c1 [Linifanib (ABT-869)]	29.9 ± 19
COc1cc(Nc2c(C#N)cnc3cc(OCCCN4CCN(C)CC4)c(OC)cc23)c(Cl)cc1Cl [Bosutinib (SKI-606)]	72.2 ± 1.1
Cc1[nH]nc2ccc(-c3cncc(OC[C@@H](N)Cc4ccccc4)c3)cc12	76.8 ± 16
CC(C)NC[C@@H](C(=O)N1CCN(c2ncnc3c2[C@H](C)C[C@H]3O)CC1)c1ccc(Cl)cc1	23.5 ± 8.6
Fc1ccc(Nc2nccc(-c3c(-c4ccc(C(F)(F)F)cc4)nn4ncccc34)n2)cc1F	-3.35 ± 4.4
CCOc1ccn(-c2ccc(F)cc2)c(=O)c1C(=O)Nc1ccc(Oc2ccnc(N)c2Cl)c(F)c1	23.6 ± 24
Cc1ccc(NC(=O)c2cccc(C(C)(C)C#N)c2)cc1Nc1ccc2ncn(C)c(=O)c2c1	47.4 ± 11
FC(F)(F)c1ccc(-c2nn3ncccc3c2-c2ccnc(Nc3ccc4c(c3)OCCO4)n2)cc1	-7.04 ± 3.3
Clc1ccc(C2(c3ccc(-c4cn[nH]c4)cc3)CCNCC2)cc1	100 ± 1.4
O=C1NC(=O)C(c2ccccc2Cl)=C1Nc1cccc(O)c1	-3.8 ± 3.6
CC(=O)Nc1cccc(C#Cc2cncnc2Nc2ccc(OCc3cccc(F)c3)c(Cl)c2)n1	-0.967 ± 4.2
